Results from PubChem BioAssay.

Test: growth of efflux-deficient E. coli DRC39 – strain DRC39, OD650, 48 h, E. coli filamentation inducers, primary screen (AID 1179);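 also: screen aims at cell division blockers that make cells filament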
Details: E. coli DRC39 delta-acrAB growth, higher = more signal, called active from +8 up or from −8 down

z-score, inactive:
Cc1ccc(S[C@]2(C(=O)O)CC(=O)N(Cc3cc(C(F)(F)F)cc(C(F)(F)F)c3)[C@@H]2c2ccc(CO)cc2)cc1 -0.526, CC(C)Cc1ccc(CN2CC[C@@H](NC(=O)Nc3ccccc3)C2)cc1 -0.748, C=CC1c2cc(O)c(OC)cc2CCN1Cc1cc2c(cc1Br)OCO2 (stereo not drawn) -1.69, O=C1O[C@H](c2ccccc2)[C@H](c2ccccc2)N2[C@H]1[C@@H](C(=O)N1CCN(c3ncccn3)CC1)[C@]1(C(=O)Nc3ccc(C#CC4(O)CCCCCC4)cc31)[C@H]2c1ccc(OCCO)cc1 -0.0689, COC(=O)C(CC#Cc1ccc2c(c1)[C@]1(C(=O)N2)[C@H](c2ccccc2OCCO)N2[C@H](c3ccccc3)[C@H](c3ccccc3)OC(=O)[C@H]2[C@@H]1C(=O)NC[C@H](O)c1ccccc1)C(=O)OC 0.615, Cc1ccccc1C(O)C1C=CC2C(=O)N(C)C(=O)C2N1N(c1ccccc1)c1ccccc1 (stereo not drawn) -0.334, CCC[C@@H]1C[C@@]1(CCC)[C@@H](NC(=O)OCc1ccccc1)c1ccc(-c2ccccc2)cc1 0.492, CN(C)C(=O)C1N=C(c2ccc(OCCCO)cc2)N(c2ccccc2)O1 (stereo not drawn) 1.56, O=C1O[C@H](c2ccccc2)[C@H](c2ccccc2)N2[C@H]1[C@@H](C(=O)O)[C@]1(C(=O)Nc3ccc(C#CC4=CCCCC4)cc31)[C@H]2c1ccc(O)cc1 -0.174, C=CCOC(=O)[C@H]1[C@@H]2C(=O)O[C@@H](c3ccccc3)[C@@H](c3ccccc3)N2[C@@H](c2ccc(OCCOC(=O)[C@H]3C[C@H]4C(=O)N[C@@H](CCCCNC(C)=O)C(=O)N4[C@H]3c3ccc(O)cc3)cc2)[C@]12C(=O)Nc1ccccc12 2.11, CN1C(=O)C2C=CC(C(O)c3cccc4ccccc34)N(N3CCCCC3)C2C1=O (stereo not drawn) -0.456, C=CCOC(=O)[C@H]1[C@@H]2C(=O)O[C@@H](c3ccccc3)[C@@H](c3ccccc3)N2[C@@H](c2ccc(OCCOC(=O)[C@@H]3C[C@@H]4C(=O)N5CCC[C@H]5C(=O)N4[C@@H]3c3ccc(O)cc3)cc2)[C@]12C(=O)Nc1ccc(I)cc12 0.0802, O=C1C2C=CC(C(O)c3ccccc3)N(Nc3ccccc3F)C2C(=O)N1c1ccccc1 (stereo not drawn) 0.206, CN(C)c1ccc(C(O)C2C=CC3C(=O)N(c4ccccc4)C(=O)C3N2Nc2ccc([N+](=O)[O-])cc2)cc1 (stereo not drawn) -0.914, [N-]=[N+]=NCc1ccccc1[C@H]1OC(c2ccc(OCCCO)cc2)=N[C@@]1(CCS(=O)(=O)c1ccccc1)C(=O)N1CCCCC1 -0.846, C=CCOC(=O)[C@H]1[C@@H]2C(=O)O[C@@H](c3ccccc3)[C@@H](c3ccccc3)N2[C@@H](c2ccc(OCCOC(=O)[C@@H]3C[C@@H]4C(=O)N[C@@H](CCCCNC(C)=O)C(=O)N4[C@@H]3c3ccc(O)cc3)cc2)[C@]12C(=O)Nc1ccc(I)cc12 -1.25, COc1cc2c(cc1OC)CN(C(=O)[C@@H]1[C@H]3C(=O)O[C@H](c4ccccc4)[C@H](c4ccccc4)N3[C@H](c3ccc(OCCO)cc3)[C@@]13C(=O)Nc1ccc(C#CC4(O)CCCCCC4)cc13)CC2 0.854, C=C(/C(=C/C[C@H](OC(C)=O)c1ccccc1OCCO)c1cc(C(=O)OC)ccc1OC)C(C)C -0.216, CCOC(=O)C[C@H]1[C@H](OC(=O)c2cc3ccccc3oc2=O)[C@@H](NC(=O)c2ccc(-c3ccccc3)cc2)c2cc(OCCCO)ccc2N1C(=O)c1ccc2ccccc2n1 0.211, CN(C)CCCCNC(=O)[C@@H]1C[C@@H]2C(=O)N[C@@H](Cc3ccccc3)C(=O)N2[C@@H]1c1cccc(OCCO)c1 2.13, COc1ccc([Si](C)(C)[C@@H]2[C@@H](CCO)O[C@]3(C(=O)N(Cc4ccc(N5CCCCC5=O)cc4)c4ccccc43)[C@H]2C)cc1 1.14, COCCOC(=O)N1C(=O)[C@@]2(c3cc(C#CC4=CCCCC4)ccc31)[C@H](c1ccccc1OCCO)N1[C@H](c3ccccc3)[C@H](c3ccccc3)OC(=O)[C@H]1[C@@H]2C(=O)Nc1nc2ccccc2s1 -0.3, CCCCC(=C=CC[C@@H](O)c1ccccc1OCCO)C[C@@H](O)COCc1ccccc1 0.406
